Assay [1] concerns the target Calcium and integrin-binding protein 1 (Homo sapiens) (UniProt Q99828). Kind of assay: Primary qHTS for Identification of Calcium Integrin Binding Protein 1 (CIB1) Competitor (AID 1508620). Note: top concentration of the series differs between compounds; % is set by controls: 0 for no effect and ±100 for the full control effect. Summed up: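 Fluorescence polarization competition: GST-tagged CIB1 (1 uM final) preincubated with compound 15 min at room temperature, then FITC-labelled alphaIIb peptide (100 nM final) added. After 15 min at room temperature, polarization read at Ex 480/Em 540.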
For orientation: Quantitative high-throughput screening tests each substance at several concentrations.

The nature of assay [2]: Primary qHTS for inhibitors of nuclear receptor binding SET domain protein 2 (NSD2) in an RCH-ACV wild type WT cells (2C) (AID 1645877). Note: nearly all actives have a fitted effect of over 70% in size. Note: potency is the fitted concentration of half-maximal effect.
Assay [3] has as its target Cytochrome P450 2D6 (Homo sapiens) (UniProt P10635). Kind of assay: Cytochrome P450 family 2 subfamily D member 6 (CYP2D6) small molecule antagonists: luciferase biochemical (cell-free) qHTS assay (AID 1645840; active = well fitted curve in the direction sought with a large enough effect in the repeat runs; an effect the other way counts as inactive or inconclusive; note: nearly all actives have a fitted effect of over 55% in size; note: potency is the fitted concentration of half-maximal effect; for activity change, negative = inhibition: series mostly up to about 57 µM; % is set by controls: 0 for no effect and ±100 for the full control effect). In outline:
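P450-Glo luminescent screen: recombinant CYP2D6 enzyme–proluciferin substrate mix preincubated with compound 10 min at room temperature, then NADPH regeneration added for 1 h at room temperature. Detection reagent added for 20 min; luciferin light read as relative luminescence units.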

Assay [4] has as its target Cytochrome P450 2C9 (Homo sapiens) (UniProt P11712). Kind of assay: Cytochrome P450 family 2 subfamily C member 9 (CYP2C9) small molecule antagonists: luciferase biochemical (cell-free) qHTS assay (AID 1645842; active = well fitted curve in the direction sought with a large enough effect in the repeat runs; an effect the other way counts as inactive or inconclusive; note: nearly all actives have a fitted effect of over 55% in size; note: potency is the fitted concentration of half-maximal effect; for activity change, negative = inhibition: series mostly up to about 57 µM; % is set by controls: 0 for no effect and ±100 for the full control effect). Summed up: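 Luminescence, after 20 min with luciferin detection reagent, reflected CYP2C9 turnover during a 1 h NADPH-driven reaction at 37C. Enzyme-substrate mix contained 0.4% bovine serum albumin and was preincubated with compound 10 min at room temperature.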

Assay [5] is described as follows: Primary qHTS for small molecule stabilizers of the endoplasmic reticulum resident proteome: Secreted ER Calcium Modulated Protein (SERCaMP) assay (AID 1508630). Note: % is set by controls: 0 for no effect and ±100 for the full control effect. In outline:
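GLuc-SERCaMP-expressing SH-SY5Y cells, pretreated 16 h with compound, are challenged with thapsigargin to empty ER calcium stores; after 4 h, coelenterazine is added directly to the medium and luminescence is imaged.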

Assay [6] deals with Cytochrome P450 3A4 (Homo sapiens) (UniProt P08684). Kind of assay: Cytochrome P450 family 3 subfamily A member 4 (CYP3A4) small molecule antagonists: luciferase qHTS assay (AID 1645841; active = well fitted curve in the direction sought with a large enough effect in the repeat runs; an effect the other way counts as inactive or inconclusive; note: nearly all actives have a fitted effect of over 45% in size). In outline:
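P450-Glo CYP3A4 enzyme with proluciferin substrate preincubated 10 min with compound at room temperature, then NADPH regeneration 1 h. Luciferin detection reagent added for 20 min; luminescence recorded. Ketoconazole positive control.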

Assay [7] in a line: Primary qHTS for inhibitors of nuclear receptor binding SET domain protein 2 (NSD2) in an isogenic RCH-ACV NSD2 p.E1099K mutant (9B) (AID 1645876). Note: nearly all actives have a fitted effect of over 70% in size. Note: potency is the fitted concentration of half-maximal effect.
Assay [8] has as its target N-terminal Xaa-Pro-Lys N-methyltransferase 1 (Homo sapiens) (UniProt Q9BV86). Kind of assay: Confirmatory qHTS for Inhibitors of N-terminal methyltransferase 1 (NTMT1): MTaseGlo Assay (AID 1645874).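 Note: luminescence from SAH made as NTMT1 methylates SPKRIA peptide using SAM; series mostly up to about 100 µM; 0% = DMSO control and -100% = no-enzyme control; nearly all actives have a fitted effect of over 65% in size.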 In outline: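 Luminescent MTase-Glo read-out of SAH. 125 nM NTMT1, 100 uM SAM, 1 uM SPKRIA substrate, 30 min RT reaction after 15 min compound preincubation. Normalized to no-enzyme and DMSO controls; Hill fit.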

Where “and” joins values, the source holds several entries; their conditions need not be identical. Equal entries are not always repeated. Results filed as inconclusive are left out. Unmarked numbers belong to inactive results. Calls of active or inactive are those of the source. Unless noted, calls come from the whole dose curve; as a rule, active = well fitted curve in the direction sought with a large enough effect; inconclusive = small, poorly fitted or top-dose-only effect, or another doubt; inactive = no such curve, though single readings can be large; an effect the other way counts as inactive or inconclusive.

The results in this text go back to PubChem BioAssay (NCATS).

Chain of Calcium and integrin-binding protein 1 (Homo sapiens) (Q99828 whole entry, looked up): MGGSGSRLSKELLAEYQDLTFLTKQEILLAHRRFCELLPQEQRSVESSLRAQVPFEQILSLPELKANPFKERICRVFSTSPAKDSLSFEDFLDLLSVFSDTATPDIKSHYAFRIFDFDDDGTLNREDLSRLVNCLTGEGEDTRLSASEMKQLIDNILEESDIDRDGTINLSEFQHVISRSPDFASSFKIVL
Chain of Cytochrome P450 2C9 (Homo sapiens) (P11712 whole entry, looked up): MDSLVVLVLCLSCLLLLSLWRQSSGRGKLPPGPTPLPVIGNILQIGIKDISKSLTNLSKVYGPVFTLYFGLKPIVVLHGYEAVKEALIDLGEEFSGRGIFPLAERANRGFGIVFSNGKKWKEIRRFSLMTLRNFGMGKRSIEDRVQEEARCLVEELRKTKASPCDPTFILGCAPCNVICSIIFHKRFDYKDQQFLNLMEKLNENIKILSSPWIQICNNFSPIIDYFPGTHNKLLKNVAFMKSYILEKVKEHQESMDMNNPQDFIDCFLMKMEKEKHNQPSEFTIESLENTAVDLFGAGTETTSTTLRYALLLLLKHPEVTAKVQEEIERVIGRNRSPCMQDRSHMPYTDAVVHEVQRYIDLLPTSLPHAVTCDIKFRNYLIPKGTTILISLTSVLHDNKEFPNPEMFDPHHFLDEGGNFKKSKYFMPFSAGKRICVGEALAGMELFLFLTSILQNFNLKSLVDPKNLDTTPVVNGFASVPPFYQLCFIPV
Chain of Cytochrome P450 2D6 (Homo sapiens) (P10635 whole entry, looked up): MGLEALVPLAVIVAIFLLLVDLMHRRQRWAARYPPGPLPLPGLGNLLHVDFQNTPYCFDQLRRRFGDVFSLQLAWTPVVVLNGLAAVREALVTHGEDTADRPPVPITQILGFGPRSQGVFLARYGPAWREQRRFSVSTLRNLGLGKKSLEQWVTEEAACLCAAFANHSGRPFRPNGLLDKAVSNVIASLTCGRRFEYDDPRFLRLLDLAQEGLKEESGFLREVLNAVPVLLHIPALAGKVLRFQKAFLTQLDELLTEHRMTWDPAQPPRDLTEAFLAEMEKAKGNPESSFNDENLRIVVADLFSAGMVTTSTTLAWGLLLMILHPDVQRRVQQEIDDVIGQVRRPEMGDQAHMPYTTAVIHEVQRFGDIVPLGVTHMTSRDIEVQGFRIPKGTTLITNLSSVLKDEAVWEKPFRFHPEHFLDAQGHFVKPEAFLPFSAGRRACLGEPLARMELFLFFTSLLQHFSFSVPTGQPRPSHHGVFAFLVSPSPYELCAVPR
Chain of N-terminal Xaa-Pro-Lys N-methyltransferase 1 (Homo sapiens) (Q9BV86 whole entry, looked up): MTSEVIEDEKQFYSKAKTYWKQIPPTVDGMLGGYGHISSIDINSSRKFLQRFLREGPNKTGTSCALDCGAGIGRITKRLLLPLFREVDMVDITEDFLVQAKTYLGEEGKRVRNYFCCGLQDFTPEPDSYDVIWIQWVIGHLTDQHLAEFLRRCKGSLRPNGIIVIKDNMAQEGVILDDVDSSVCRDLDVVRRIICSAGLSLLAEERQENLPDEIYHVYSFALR
Chain of Cytochrome P450 3A4 (Homo sapiens) (P08684 whole entry, looked up): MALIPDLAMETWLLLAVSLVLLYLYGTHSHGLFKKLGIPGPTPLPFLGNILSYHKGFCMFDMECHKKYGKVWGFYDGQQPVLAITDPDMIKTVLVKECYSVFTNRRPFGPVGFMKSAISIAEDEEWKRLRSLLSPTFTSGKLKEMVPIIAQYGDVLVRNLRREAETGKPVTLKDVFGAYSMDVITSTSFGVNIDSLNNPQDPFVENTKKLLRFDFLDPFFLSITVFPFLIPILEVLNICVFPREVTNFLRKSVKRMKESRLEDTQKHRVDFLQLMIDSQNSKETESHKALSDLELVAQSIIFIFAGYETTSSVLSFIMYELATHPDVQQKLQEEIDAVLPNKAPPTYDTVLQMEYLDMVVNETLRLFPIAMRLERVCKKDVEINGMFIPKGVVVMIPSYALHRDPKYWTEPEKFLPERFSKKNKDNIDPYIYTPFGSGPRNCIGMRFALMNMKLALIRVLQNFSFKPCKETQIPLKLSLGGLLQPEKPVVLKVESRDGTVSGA

Turning to `O=C(O)c1ccc(N2C(=O)/C(=C/c3ccc(-c4ccc([N+](=O)[O-])cc4)o3)C=C2c2ccccc2)cc1`, the Potency result in assay [1] and in assay [2] was “inactive” in each case.

`CCCCC(=O)O`: the Potency result in assay [3] and in assay [4] was “inactive” each time.

As for `C=C1CC2[C@@]3(C)C=CC(=O)C(C)(C)C3=C(O)C(=O)[C@@]2(C)C2(C(=O)OC)C(=O)C(C)OC(=O)[C@@]12C` (some centres undefined), in assay [1], the Potency entry is “inactive”. Moreover, the Potency in assay [2] was 8.93 µM (active).

As to `C=CC(C)(C)c1[nH]c2ccccc2c1C[C@@H]1NC(=O)[C@H](C)NC1=O`, the Potency result in assay [1] and in assay [2] was “inactive” throughout.

As for `COC[C@H](c1ccc(C(F)(F)F)cc1)N1CCN(C2(C)CCN(C(=O)c3c(C)ncnc3C)CC2)C[C@H]1C`, the Potency in assay [3] was 16.9 µM (active).

In the case of `C=C1CCCC2(C)CCC(C(C)(C)OC3OC(C)C(O)C(O)C3OC(=O)/C(C)=C\C)CC12` (centres undefined), the Potency result in assay [1] is “inactive”. Also, the Potency in assay [2] is 10 µM (active).

For `NC(=O)C[C@@H](N)C(=O)O`, the outcome in assay [5] was inactive.

Regarding `N#C/C(=C1\Nc2ccccc2S1)c1ccnc(NCCc2cccnc2)n1`, the results for the Potency in assay [3] and in assay [4] were 8.49 µM (active) and 0.239 µM (active), respectively.

On to `COc1cc(OC)c(NC(=O)c2ccc(Cc3cc4c(cc3C)C(C)(C)CCC4(C)C)o2)c(OC)c1`, for which the Potency result in assay [1] is “inactive”. For the same compound, the Potency in assay [2] was 23 µM (active).

For the compound `CC(O)C(C)n1ncn(-c2ccc(N3CCN(c4ccc(OCC5COC(Cn6cncn6)(c6ccc(Cl)cc6Cl)O5)cc4)CC3)cc2)c1=O` (centres undefined), the Potency result in assay [1] and in assay [2] was “inactive” throughout.

On to `Cc1cc2c(N3CCCC3)nc(N3CCCC3)nc2n1C`, for which the Potency in assay [3] was 3.01 µM (active); in assay [4] it was 15.1 µM (active).

On to `O=C(CN1C2=NCCN2c2ccccc21)c1ccc(-c2ccccc2)cc1`, for which the figures for the Potency in assay [3], in assay [7] and in assay [2] were 4.77 µM (active), 11.5 µM (active) and 6.49 µM (active), respectively. In addition, the Potency result in assay [6] was “inactive”.

For the compound `COc1ccc(CN2CCN(C(=O)CCNC(=O)c3ccc(C(C)(C)C)cc3)CC2)cc1`, the Potency was 15.1 µM (active) in assay [3] and 8.49 µM (active) in assay [4].

Consider `CC(C)=CCc1cc2c(cc1O)OC[C@H]1c3ccc(O)cc3O[C@@H]21`, for which the Potency result in assay [1] was “inactive”. Further, the Potency in assay [2] was 14.2 µM (active).

Take `C=CS(=O)(=O)O`: the Potency entry in assay [3] and in assay [4] was “inactive” each time.

On to `C[C@@H]1O[C@@H](O[C@H]2CC[C@@]3(C)C(CC[C@]4(C)C3CC=C3[C@@H]5CC(C)(C)CC[C@]5(C(=O)O[C@@H]5O[C@H](CO)[C@@H](O)[C@H](O)[C@H]5O)CC[C@]34C)[C@]2(C)CO)[C@H](O)[C@H](O[C@@H]2O[C@H](CO)[C@@H](O)[C@H](O)[C@H]2O)[C@H]1O` (some centres undefined), for which the Potency entry in assay [1] is “inactive”. Also, the Potency in assay [2] is 3.46 µM (active).

As for `Cc1c(O)cc2c(c1C)O[C@](C)(CCC[C@H](C)CCC[C@H](C)CCCC(C)C)CC2`, the Potency result in assay [3] was “inactive”.

For `CC(C)(CO)c1cc2cc(NC(=O)C3(c4ccc5c(c4)OC(F)(F)O5)CC3)c(F)cc2n1CC(O)CO` (centres undefined), the Potency entry in assay [1] and in assay [2] was “inactive” in each case.

With `COC1=CC(=O)O/C1=C(/OC)[C@@H]1O[C@H]1c1ccccc1`, the Potency result in assay [1] is “inactive”. In addition, the Potency in assay [2] is 18.3 µM (active).

`O=S(O)CO`: the Potency entry in assay [3] was “inactive”.

`CO[C@H]1C[C@@H]2CC[C@@H](C)[C@@](O)(O2)C(=O)C(=O)N2CCCC[C@H]2C(=O)O[C@H]([C@@H](C)C[C@@H]2CC[C@@H](O)[C@H](OC)C2)CC(=O)[C@H](C)/C=C(\C)[C@@H](O)[C@@H](OC)C(=O)[C@H](C)C[C@H](C)/C=C/C=C/C=C/1C`: in assay [1], the Potency entry is “inactive”. Moreover, in assay [2], the Potency was 25.8 µM (active).

In the case of `CCCCCCCCCC(=O)O`, the Potency result in assay [3] and in assay [4] was “inactive” in each case.

For the compound `O=P(O)(O)OC(CO)CO`, the Potency entry in assay [3] and in assay [4] was “inactive” throughout.

Consider `Nc1c(CC(=O)O)cccc1C(=O)c1ccccc1`, for which the Potency result in assay [3] and in assay [4] was “inactive” each time.

With `COc1ccccc1C(=O)Nc1cc2c(cc1N1CCCC1)n(C)c(=O)n2C`, the Potency result in assay [1] is “inactive”. The Potency in assay [2] is 23.5 µM (active).

For the compound `C=Cc1ccccc1`, the Potency result in assay [3] and in assay [4] was “inactive” in each case.

In the case of `CNc1cc2[nH]c(=O)n(-c3ccc(NC(=O)NS(=O)(=O)c4ccc(Cl)s4)cc3)c(=O)c2cc1F`, the Potency result in assay [3], in assay [4], in assay [7] and in assay [2] was “inactive” each time.

For the compound `O=c1[nH]c2cccc(N3CCN(Cc4ccc(-c5ccccc5)cc4)CC3)c2o1`, the Potency is 8.49 µM (active) in assay [3] and 5.35 µM (active) in assay [4].

Take `CN(C)CCOc1cc(NS(=O)(=O)c2c(Cl)cc(C(F)(F)F)cc2Cl)ccc1Cl`: the Potency in assay [3] is 16.9 µM (active); in assay [4], 8.49 µM (active).

With `O=S(=O)(Nc1cc(Cl)c(Oc2cnc3ccccc3c2)c(Cl)c1)c1ccc(Cl)cc1Cl`, the Potency in assay [4] was 3.01 µM (active).

With `CCC(=C(c1ccc(OCCN2CCCC2)cc1)c1ccc(OCCN2CCCC2)cc1)c1ccccc1`, in assay [4], the activity change, negative = inhibition is 1.82% [at 11.5 µM]. In addition, the Potency in assay [7] and in assay [2] was 3.65 µM (active) throughout.

For `CCOC(=O)c1ccc(OCCC2CCN(c3ccc(C)nn3)CC2)cc1`, the Potency in assay [4] was 19 µM (active). Moreover, the Potency entry in assay [7] was “inactive”.

As for `CCOc1ccc(Cc2nc(-c3c(C)nc4ccccn34)cs2)cc1`, in assay [8], the Potency entry is “inactive”. For the same compound, the Potency in assay [7] and in assay [2] was 0.183 µM (active) throughout.

For `O=C(OCCO)c1ccccc1O`, the Potency result in assay [3] and in assay [4] was “inactive” in each case.

As for `CC1(S(=O)(=O)O)CC(=O)c2ccccc2C1=O` (centres undefined), the Potency is 8.49 µM (active) in assay [3] and 16.9 µM (active) in assay [4].

On to `Cc1nc(-c2cn3c(n2)-c2ccc(-c4cnn(C(C)(C)C(N)=O)c4)cc2OCC3)n(C(C)C)n1`, for which the Potency entry in assay [3] is “inactive”. The Potency in assay [7] is 7.3 nM (active) and 18.6 nM (active); in assay [2] it was 5.8 nM (active) and 33.2 nM (active).

With `CCCCCCCCCCCCCCCC(=O)OC/C=C(C)/C=C/C=C(C)/C=C/C1=C(C)CCCC1(C)C`, the Potency entry in assay [3] is “inactive”. For the same compound, the Potency in assay [4] is 13.5 µM (active).

On to `COc1ccnc(CS(=O)c2nc3cc(OC(F)F)ccc3[nH]2)c1OC` (centres undefined), for which the Potency entry in assay [3], in assay [7] and in assay [2] was “inactive” throughout.
